High-throughput results from PubChem BioAssay.
CYP2C19 inh: blockers of cytochrome P450 2C19 activity – biochemical, luminescence, ADME assay, primary screen; CYP2C19 Supersomes, luciferin-H EGE luminescence, 30 min; P33261; inhibition, % at 5 µM; 96,000 compounds, 21% hits;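 active = CYP2C19 inhibition above a set limit at 5 µM in the primary screen, cut at about 50% in these data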;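 also: plate controls were negative control wells for no effect and 2.5 mM tranylcypromine positive control for full effect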
PostGolgi yeast: phenotypic screen on post-Golgi transport, primary screen | post-Golgi transport phenotypic cell assay | inhibition, % at 10 µM | 98,000 compounds, 0.9% hits | AID 739, 2007;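 also: yeast cells grown in 1536-well plates; yeast grown about 18 h at 30C before absorbance read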
CYP2C9 inh: blockers of cytochrome P450 2C9 activity – biochemical, luminescence, ADME assay, primary screen. P11712. inhibition, % at 5 µM. AID 777, 2007. CYP2C9 Supersomes, luciferin-H conversion. 96,000 compounds, 20% hits;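 active = blocking of liver enzyme CYP2C9 beyond about 50% at 5 µM, limit read from the data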
Target sequence (P11712 whole entry, looked up): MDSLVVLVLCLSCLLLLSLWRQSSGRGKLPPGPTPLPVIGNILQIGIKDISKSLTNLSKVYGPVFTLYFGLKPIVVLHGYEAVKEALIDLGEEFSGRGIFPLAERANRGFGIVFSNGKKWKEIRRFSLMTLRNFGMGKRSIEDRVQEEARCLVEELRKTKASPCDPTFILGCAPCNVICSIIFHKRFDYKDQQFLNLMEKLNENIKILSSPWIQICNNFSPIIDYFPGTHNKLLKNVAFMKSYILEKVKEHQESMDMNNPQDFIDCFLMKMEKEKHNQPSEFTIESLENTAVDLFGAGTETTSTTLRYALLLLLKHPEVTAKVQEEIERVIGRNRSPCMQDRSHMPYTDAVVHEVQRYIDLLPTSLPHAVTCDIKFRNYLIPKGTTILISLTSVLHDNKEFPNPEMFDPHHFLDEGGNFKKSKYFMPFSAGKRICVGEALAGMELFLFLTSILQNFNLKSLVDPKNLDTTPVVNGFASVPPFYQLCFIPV
CYP2C9 act: human CYP2C9 activators, primary screen, biochemical, luminescence. Cytochrome P450 2C9 (Homo sapiens), P11712. recombinant CYP2C9, luciferin-H conversion; stronger effect = higher value; factor 1 = untreated enzyme, 0 = blocked. activation factor at 5 µM. 96,000 compounds, 1.4% hits. AID 1024, 2008;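 active = activation factor of 2 or more for CYP2C9 at a 5 µM dose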;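 also: 0 = sulfaphenazole-blocked wells and 1 = vehicle-only wells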
CYP2C19 act: human CYP2C19 activators, primary screen, biochemical, luminescence; activation factor at 5 µM; 96,000 tested, under 10 active; Cytochrome P450 2C19 (Homo sapiens), P33261; recombinant CYP2C19, luciferin-H EGE luminescence; stronger effect = higher value; 0 = fully inhibited enzyme, 1 = untreated enzyme;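 active = activation factor of at least 2 at 5 µM in the primary screen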;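 also: 0 = wells with 2.5 mM tranylcypromine and 1 = vehicle-only wells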
PostGolgi ctrl: growth inhibition of yeast control strain, primary screen, counter-screen for post-Golgi transport modulator project | efflux-deficient yeast background strain, growth absorbance A615, 16 h | inhibition, % at 10 µM | 98,000 compounds, 5% hits | AID 738, 2007
* hit, by the source's call; . = not tested or not shown. Most compounds without a hit are left out; they make up all but 32% or so of the library. Rule as the data show it, unless noted: active = inhibition above about 30%; inactive = the rest.

SMILES | CYP2C19 inh | PostGolgi yeast | CYP2C9 inh | CYP2C9 act | CYP2C19 act | PostGolgi ctrl
CCCCCCn1c(=O)c(C(=O)Nc2ccncc2)c(O)c2ccccc21 | 22 | . | 42 | 0.6 | 0.8 | .
CC(N=Cc1c(O)[nH]c(=O)[nH]c1=O)c1ccccc1 (stereo not drawn) | 11 | 6 | 18 | 0.8 | 0.9 | 5
COc1ccc(S(=O)(=O)NC(CC(=O)N2CCC3(CC2)OCCO3)C(C)C)cc1 (stereo not drawn) | 21 | -5 | 15 | 0.9 | 0.8 | 6
COc1ccccc1N1CCN(Cc2c(F)cccc2Cl)CC1 | 97* | -2 | 68* | 0.3 | 0 | 0
O=C(Cn1cc(C(=O)c2ccccc2)c2ccccc21)NCc1ccco1 | 82* | -3 | 82* | 0.2 | 0.2 | 7
COc1cccc(-n2c(O)c(C=NCCN3CCOCC3)c(=O)[nH]c2=O)c1 | -11 | -7 | -20 | 1.2 | 1.1 | 10
Cc1ccc(Cl)cc1N1CCN(CCN)CC1 | 59* | -1 | 35 | 0.7 | 0.4 | 23
Oc1cccc(/C=N/NP(=S)(c2ccccc2)c2ccccc2)c1 | 94* | -9 | 99* | 0 | 0.1 | 17
C=CCn1c(O)c(C=Nc2ccc(OC)cc2C)c(=O)[nH]c1=O | 12 | -2 | 12 | 0.9 | 0.9 | 6
Cc1cc(C)c(S(=O)(=O)NCC2CCC(C(=O)N3CCC4(CC3)OCCO4)CC2)c(C)c1 (stereo not drawn) | 26 | -2 | 13 | 0.9 | 0.7 | 4
C=CCNC(=O)c1c(N)n(CCN2CCOCC2)c2nc3ccccc3nc12 | 24 | -1 | 29 | 0.7 | 0.8 | 21
O=S(=O)(c1ccccc1)N1CCCCC1c1cccnc1 (stereo not drawn) | 52* | 0 | 6 | 0.9 | 0.5 | -4
CC1OC(NCCc2ccccc2)C(O)C(O)C1O (stereo not drawn) | . | 3 | . | . | . | 15
CCn1c(=O)cc(SCC(=O)N2CCC3(CC2)OCCO3)c2ccccc21 | 39 | 1 | -120 | 2.2* | 0.6 | 3
COc1ccccc1OCCCn1cc(C(=O)c2ccco2)c2ccccc21 | 98* | -8 | 96* | 0 | 0 | 49*
O=c1[nH]c(=S)n(CCC2=CCCCC2)c(O)c1C=NCc1cccnc1 | 12 | 1 | 4 | 1 | 0.9 | -4
Cc1nn(-c2ccccc2)c(Cl)c1C1C(C#N)=C(N)Oc2c1c(=O)oc1ccccc21 (stereo not drawn) | 45 | 6 | 99* | 0 | 0.6 | 31*
CC(=O)c1cccc(OCC(O)CN2CC=C(c3ccccc3)CC2)c1 (stereo not drawn) | 55* | 0 | 51* | 0.5 | 0.4 | 4
CCCC1COC(Cn2cncn2)(c2ccc(Cl)cc2Cl)O1 (stereo not drawn) | 93* | 85* | 77* | 0.2 | 0.1 | 96*
CCOC(=O)c1c(C)n(Cc2ccco2)c2ccc(OC)cc12 | 42 | 8 | 29 | 0.7 | 0.6 | 19
[O-][n+]1onc2c1CCC1N(O)CCC21O (stereo not drawn) | -16 | -8 | 7 | 0.9 | 1.2 | 9
CCCC/C(=N\O)c1c[nH]c2ccccc12 | 69* | 4 | 28 | 0.7 | 0.3 | 7
CCOC(=O)C(C)(CC)NC(=O)CSP(=S)(OCC)OCC (stereo not drawn) | 98* | -2 | 91* | 0.1 | 0 | -4
COC(=O)c1ccc(COc2cc(C)cc3oc(=O)c4c(c23)CCCC4)o1 | 79* | -2 | 98* | 0 | 0.2 | 1
CCOC(=O)c1c(-n2c(C)cc(/C=C3\C(=O)NC(=O)N(C)C3=O)c2C)sc2c1CCCC2 | 43 | -1 | 71* | 0.3 | 0.6 | 20
CC(=NCCC1=CCCCC1)c1c(O)n(C)c(=O)n(C)c1=O | 42 | 12 | 50* | 0.5 | 0.6 | 12
Cc1cc(OCC(=O)O)c2c3c(c(=O)oc2c1)CCCC3 | 1 | 10 | 9 | 0.9 | 1 | 9
